Source: PubChem BioAssay
Values without a mark were called inactive. How the calls were made is not given here.

Each compound was assayed against Pantothenate synthetase (Mycobacterium tuberculosis (strain ATCC 25618 / H37Rv)) (UniProt P9WIL5) (assay: Recombinant Mtb pantothenate synthetase (PanC) inhibitors, coupled enzyme, confirmatory (AID 375;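 further: 0% = full reaction with vehicle and 100% = no enzyme background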)). Settings: coupled enzyme assay; at 10 µM, active compounds read high.
Pantothenate synthetase (Mycobacterium tuberculosis (strain ATCC 25618 / H37Rv)), sequence (P9WIL5 whole entry, looked up): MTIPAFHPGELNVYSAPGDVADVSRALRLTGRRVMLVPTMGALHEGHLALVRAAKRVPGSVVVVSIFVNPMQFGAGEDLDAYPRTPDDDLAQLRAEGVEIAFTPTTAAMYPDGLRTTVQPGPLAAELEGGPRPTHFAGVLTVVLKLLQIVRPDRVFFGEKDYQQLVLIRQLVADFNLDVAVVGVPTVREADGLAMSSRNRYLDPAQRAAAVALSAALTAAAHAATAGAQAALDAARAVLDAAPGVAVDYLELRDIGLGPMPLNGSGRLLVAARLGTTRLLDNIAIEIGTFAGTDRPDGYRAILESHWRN

Going from `CCn1c(=O)cc(OCC(=O)Nc2cc(C)ccn2)c2ccccc21` to `CCOc1ccccc1OCC(=O)Nc1nnc(COC)s1`, the inhibition rises from 0% to 4%.

First: O=C(COc1ccc2c(c1)OCO2)NC12CC3CC(CC(C3)C1)C2
Second: CN(C)/C=C1\N=C(c2ccc3c(c2)OCO3)OC1=O
The inhibition of the first is higher: 4% for the first, 0% for the second.

First: COc1ccc(OCC(=O)N2CCN(C(=O)Cc3ccccc3)CC2)cc1
Second: O=C(c1ccccc1F)N1CCN(Cc2cccc(Cl)c2)CC1
The inhibition of the first is lower: 0% for the first, 5% for the second.

Going from `COC(=O)c1ccccc1NC(=O)COc1ccc(S(=O)(=O)N2CCCC2)cc1C` to `CCN(CC)c1ccc(NC(=O)CN2CCN(CC(=O)Nc3ccccc3F)CC2)cc1`, the inhibition rises from 0% to 1%.

First: CC12CCC(C(=O)N3CCCCC3)(CC1=O)C2(C)C (stereo not given)
Second: CC(Sc1nc(-c2ccccc2)cc(C(F)(F)F)n1)C(=O)N1CCCC1 (stereo not given)
The inhibition of the first is lower: 0% for the first, 1% for the second.

`Cc1cc2ncn(N)c2cc1C` and `C/C(N)=C(/C#N)C(=O)CSc1nnc(Nc2c(C)cccc2C)s1` are the same in inhibition: 9% for the first, 9% for the second.

`O=C(Nc1ccccc1)N1C(=O)C2(OCCO2)c2ccccc21` and `O=C(NCCN1CCOCC1)c1ccc2c(c1)N(Cc1ccccc1)C(=O)CS2` are the same in inhibition: 0% for the first, 0% for the second.

`CCCc1ccc(C(C)NC(=O)c2cnccn2)cc1` (stereo not given) and `CCCn1c(-c2ccc(F)cc2)cnc1SCC(=O)O` are the same in inhibition: 0% for the first, 0% for the second.

Going from `c1ccc2c(SCc3cn4cccnc4n3)ncnc2c1` to `O=C(NC1CCCCC1)N(Cc1ccc(F)cc1)Cc1nc2ccccc2c(=O)[nH]1`, the inhibition rises from 2% to 9%.

`COc1ccc(NCc2nnc(SCC(=O)Nc3cc(C)cc(C)c3)o2)cc1` and `CCOC(=O)c1[nH]c(CSc2nnc(-c3ccc(OC)cc3)o2)c(C(=O)OCC)c1C` are the same in inhibition: 0% for the first, 0% for the second.

First: Cn1c(SCCN2CCCCC2)nnc1-c1ccccc1Br
Second: Cc1ccc2ncnc(NCCCN3CCOCC3)c2c1
The inhibition of the first is lower: 0% for the first, 1% for the second.

Going from `CC(C)OC(=O)C(CC(=O)O)NCc1ccccc1` (stereo not given) to `CN(C)CCCN1C(=O)CSC1c1ccccc1` (stereo not given), the inhibition falls from 1% to 0%.

`C[C@]12CC[C@@H]3c4ccc(OC(=O)c5ccccc5)cc4CC[C@H]3[C@@H]1CC[C@@H]2O` and `CN(C)c1ccc(/C(=N\O)c2ccccc2)cc1` are the same in inhibition: 0% for the first, 0% for the second.

`COc1ccc(CCNC(=O)C2CCN(Cc3nc(-c4cccc(Cl)c4)oc3C)CC2)cc1OC` and `COc1ccc(NC(=O)Nc2ccc(N3CCCC3=O)cc2)cc1OC` are the same in inhibition: 0% for the first, 0% for the second.

Compared with `CCn1c(C(=O)N2CCCC(C(=O)O)C2)cc2sccc21` (stereo not given), `CS(=O)(=O)N1CCCC(C(=O)NCCCN2CCc3ccccc3C2)C1` (stereo not given) is lower in inhibition: 11% for the first, 2% for the second.

Compared with `CSc1nc(C)c(C(=O)Nc2ccccc2)c(C)c1C#N`, `COc1ccc2cc(CN(CCO)C(=O)c3ccccc3F)c(=O)[nH]c2c1` is higher in inhibition: 0% for the first, 5% for the second.

First: COc1ccc(CCN2C(=O)CC(N3CCOCC3)C2=O)cc1 (stereo not given)
Second: COc1ccc(-c2[nH]nc3c2C(c2ccccc2OC(=O)N2CCOCC2)C(C#N)=C(N)O3)cc1 (stereo not given)
The inhibition of the first is lower: 0% for the first, 5% for the second.

Compared with `CCCN(CCC)C(=O)c1c(C)[nH]c(C(=O)OCC)c1C`, `CCOC(=O)c1cc2c(=O)n3ccccc3nc2n(CC2CCCO2)c1=NC(C)=O` (stereo not given) is higher in inhibition: 0% for the first, 4% for the second.

`CC(NCCC(c1ccccc1)c1ccccc1)c1ccccc1` (stereo not given) and `C/C=C(\CS(=O)(=O)c1ccccc1)S(=O)(=O)c1ccccc1` are the same in inhibition: 0% for the first, 0% for the second.

`COc1ccc(/C=N/n2cnnc2SCc2ccc(OC)cc2)cc1` and `O=C(CSc1nccn1-c1cccc(Cl)c1)NC1CCCC1` are the same in inhibition: 0% for the first, 0% for the second.
